# Vif-APOBEC3F blk = Vif-A3F binding inhibition; 390,000 compounds, 0.2% hits; HeLa A3F-eYFP + Vif (tagged APOBEC3F with the HIV-1 protein that degrades it), YFP fluorescence increase; Potency, µM (titrated, usually from 46.1 µM), inactives show top-dose activity, negative = active; AID 602313; also: potency is read from the fitted curve at half-maximal effect; % of control where 0% means no effect; nearly all actives have a fitted effect of over 65% in size
#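 Fluorescence increase (Ex 488/Em 500-530) after overnight compound treatment at 37 deg C flags inhibition of Vif-driven A3F-eYFP loss in stable HeLa A3F-eYFP/Vif cells seeded overnight beforehand.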
# TSHR antag = blocks TSH signaling through the human TSH receptor; P16473; TSHR-expressing cells, TSH-stimulated cAMP HTRF, 2 h; stronger effect = lower value; activity change, negative = inhibition, % at 11.5 µM; 330,000 compounds, 0.2% hits;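 active = activity change below a set negative limit, meaning inhibition stronger than a set level, cut at about -70% in these data; inconclusive = activity change between two set negative limits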; also: % is scaled to controls: 0 for no effect and ±100 for the full control effect
#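 Freshly harvested TSHR cells receive pin-tooled compound, then EC80 TSH at 4nM final. After 2 hours at 37 deg C, antibody in lysis buffer and cAMP-d2 are added; 30 minutes at ambient temperature precede the HTRF read.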
# PLK1 PBD inh = blocks phosphopeptide binding to human PLK1 polo-box domain | 360,000 compounds, 2.8% hits | Potency, µM, for inactives: max response, negative = inhibition, usual class: inhibitors | Plk1 PBD binding of FITC phosphopeptide, fluorescence polarization | P53350 | AID 720504; also: potency is read from the fitted curve at half-maximal effect; series mostly up to about 57 µM; % is scaled to controls: 0 for no effect and ±100 for the full control effect; nearly all actives have a fitted effect of over 65% in size
# Vif-APOBEC3G blk = blocks the Vif interaction with human APOBEC3G; Q9HC16; Potency, µM (series often up to 46.1 µM), for the others: top-dose activity, negative = active, hits mostly inhibitors; HeLa A3G-eYFP + Vif (tagged APOBEC3G with the HIV-1 protein that degrades it), YFP fluorescence, overnight; 410,000 compounds, 0.076% hits; AID 602310; also: potency is read from the fitted curve at half-maximal effect; % is scaled to controls: 0 for no effect and ±100 for the full control effect; nearly all actives have a fitted effect of over 60% in size
# Target sequence (Q9HC16 whole entry, looked up): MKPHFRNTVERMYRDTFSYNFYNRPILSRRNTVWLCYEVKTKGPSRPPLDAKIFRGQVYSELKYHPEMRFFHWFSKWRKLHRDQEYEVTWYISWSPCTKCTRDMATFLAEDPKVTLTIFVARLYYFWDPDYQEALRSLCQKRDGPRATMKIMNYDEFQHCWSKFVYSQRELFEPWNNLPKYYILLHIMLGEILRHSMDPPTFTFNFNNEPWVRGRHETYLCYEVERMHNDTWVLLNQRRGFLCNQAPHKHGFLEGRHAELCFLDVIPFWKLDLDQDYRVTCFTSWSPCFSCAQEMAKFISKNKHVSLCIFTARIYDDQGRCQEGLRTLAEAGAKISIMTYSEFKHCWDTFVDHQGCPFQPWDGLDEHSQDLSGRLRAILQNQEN
#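 Read-out is eYFP fluorescence (Ex 488/Em 500-530) from Vif-expressing HeLa A3G-eYFP cells; more signal means A3G escaped Vif-mediated degradation. Cells plated overnight, compound pinned in, incubated overnight at 37 deg C.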
# VDR inh = blocks the human vitamin D receptor; VDR-SRC2-3 peptide fluorescence polarization, 2 h; Potency, µM, for inactives: max response, negative = inhibition, hits mostly inhibitors; 400,000 compounds, 0.93% hits; AID 504847; also: potency is read from the fitted curve at half-maximal effect; % is scaled to controls: 0 for no effect and ±100 for the full control effect
#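 Compounds are added to VDR with labelled SRC2-3 coactivator peptide and held 2 h at room temperature. Inhibition of the VDR–peptide interaction is then read as a change in fluorescence polarization.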
# * hit, by the source's call; ? = inconclusive; nt = no result given; ! = repeats disagree. Rows were chosen to be rich in hits. Some 3.1% of all compounds tested hit in one or more screens of this group. Unless noted, calls follow the shape of the dose curve; as a rule, active = well fitted curve in the direction sought with a large enough effect; inconclusive = small, poorly fitted or top-dose-only effect, or another doubt; inactive = no such curve, though single readings can be large; an effect the other way counts as inactive or inconclusive.
SMILES,Vif-APOBEC3F blk,TSHR antag,PLK1 PBD inh,Vif-APOBEC3G blk,VDR inh
COC(=O)c1c(NC(=O)/C=C/C(=O)O)sc(C)c1-c1ccc(C)c(C)c1,-5%,-25,?,-22%,89µM*
CC(=O)NNC(=S)NC(=O)c1cccc([N+](=O)[O-])c1,-21%,-1,24µM*,1%,?
C[C@H](CC[C@@H]1OC1(C)C)C1CC[C@H]2[C@@H]3CC=C4C[C@@H](O)CC[C@]4(C)[C@H]3CC[C@]12C (stereo partly drawn),nt,nt,nt,nt,-5%
COc1ccc(C(C(=O)Nc2ccc(C(C)C)cc2)N(C)C(=O)c2ccc(=O)[nH]c2)cc1 (stereo not drawn),-2%,-10,27µM*,-1%,6%
CC1=CN2C(=N)/C(=C/c3ccc([N+](=O)[O-])o3)C(=O)N=C2S1,?,-18,?,22µM*,?
O=c1ccc2[n+]([O-])c3ccc(O)cc3oc-2c1,1%,-35,-27%,-1%,11µM*
CCOC(=O)C1CCCN(S(=O)(=O)c2ccc3[nH]c(=O)oc3c2)C1 (stereo not drawn),8%,nt,nt,5%,11%
CC(=O)c1ccc(NC(=S)Nc2cccc(S(=O)(=O)Nc3c(C)n(C)n(-c4ccccc4)c3=O)c2)cc1,7%,-1,24µM*,-5%,-1%
COC(=O)c1c(-c2ccc(OC)cc2)oc2ccc(-c3ccc(OC)nc3)cc12,-10%,11,-15%,-12%,-3%
COc1ccc(NC(=O)c2cc3ccccc3o2)cc1OC,-9%,8,24µM*,1%,?
CC(=O)N(c1ccccc1C)C1CCCC1,12%,0,3%,-1%,-12%
OCC(O)C[n+]1cccc(Br)c1 (stereo not drawn),nt,nt,nt,3%,nt
Cc1cc2oc(=O)cc(CSc3nnc(-c4cccs4)o3)c2cc1C(C)C,6%,-45,24µM*,-1%,-17%
Cc1cc(C)c(NC(=O)CSc2nnc(-c3ccco3)n2N)c(C)c1,1%,-5,0%,-1%,-8%
COc1ccccc1C1CC(c2cccs2)=Nc2ccccc2S1 (stereo not drawn),4%,76,-18%,-4%,-20%
Cc1cc(C)c2c(=O)n(CC(=O)N3CCC(Cc4ccccc4)CC3)sc2n1,nt,-3,nt,nt,nt
Cc1ccc(S(=O)(=O)NCCNS(=O)(=O)c2ccc(C)cc2)cc1,?,-83*,2%,0%,5%
CN(C)c1ncnc2ccc(-c3ccc4c(c3)OCO4)cc12,nt,nt,nt,nt,-17%
CN(C)C(=O)C#Cc1ccccc1,14%,-1,-1%,1%,9%
COC(=O)c1sc2nc(CSc3ccc(Br)cc3)[nH]c(=O)c2c1C,11µM*,-6,0%,-4%,-5%
CC(=O)Nc1sc(N/N=C\c2ccc(O)cc2)nc1-c1cccs1,-1%,-1,27µM*,1%,-23%
CCOc1ccccc1NC(=O)C(Sc1ccccc1)c1ccccc1 (stereo not drawn),1%,1,21µM*,0%,-19%
Cc1cccc(N2C(=O)CSC23C(=O)N(CC(=O)NCCc2ccccc2)c2ccccc23)c1 (stereo not drawn),5%,nt,nt,-2%,-1%
O=S(=O)(c1cccc(C(F)(F)F)c1)N1CCN(c2nc(-c3ccccc3)nc3ccccc23)CC1,nt,nt,nt,-2%,6%
O=C(O)c1ccc(CSc2nnc(-c3ccco3)o2)cc1,-8%,2,-2%,0%,15%
SMILES,Vif-APOBEC3F blk,TSHR antag,PLK1 PBD inh,Vif-APOBEC3G blk,VDR inh
O=C(/C=C/c1cccc([N+](=O)[O-])c1)c1ccc([N+](=O)[O-])o1,-3%,nt,5.3µM*,?,2.8µM*
Cc1c(/C=C(\CC(=O)O)c2nc3ccccc3s2)cc(C#N)n1C,-6%,-1,27µM*,1%,?
CC1=CC(=NOC(=O)/C=C/c2ccccc2)C=C(C)C1=O,?,-15,19µM*,?,?
CCNC(=O)c1ccccc1-c1nc(-c2ccccc2Cl)no1,-1%,9,12µM*,-4%,-27%
COC(=O)c1c(NC(=O)Cc2ccccc2)sc2c1CC(C)(C)NC2(C)C,2%,3,24µM*,-2%,-7%
O=C(Oc1ccc2ccc(O)cc2c1)C1CCCCC1,-1%,-1,4.2µM*,-4%,?
CCCOC(=O)c1c(-c2ccc(OC)cc2)oc2ccc(-c3ccc(OC)nc3)cc12,-6%,-9,38µM*,0%,-29%
COc1ccccc1Oc1nnnn1-c1ccc(C(N)=O)cc1,-4%,1,-11%,0%,-1%
Nc1ccc(-c2cc3ccccc3oc2=O)cc1,-4%,7,-17%,-3%,-5%
COc1ccc(NC(=O)CSc2ccc3c4c(cccc24)C(=O)c2ccccc2-3)cc1,11µM*,4,?,?,-3%
Clc1ccccc1-c1nn2c(-c3cc(-c4ccccc4)n[nH]3)nnc2s1,nt,nt,nt,-15%,-14%
Cc1ccc(NC(=O)CCC(=O)NNS(=O)(=O)c2ccc(Cl)cc2)cc1C,7%,1,-6%,1%,-8%
COCCn1c2nc(=O)n(-c3ccccc3)c(=O)c-2nc2ccccc21,?,nt,3.8µM*,12%,nt
CCCN(C)CCCOc1cc2nc(N3CCCN(C)CC3)nc(NC3CCN(C)CC3)c2cc1OC,nt,nt,nt,1%,nt
Oc1ccc(Cl)cc1C1C=C(c2ccc3c(c2)OCO3)NC(c2ccc(C(F)(F)F)cc2)N1 (stereo not drawn),nt,nt,nt,-18%,?
Cc1cc(C)c2c(=O)n(CC(=O)Nc3ccc(Cl)cc3)sc2n1,-6%,-3,1.3µM*,-3%,40µM*
COc1ccccc1-c1ccc2ncnc(NC3CCNCC3)c2c1,nt,nt,nt,nt,-2%
O=C(Nc1nc(=O)n(C(=O)c2cccc(C(F)(F)F)c2)s1)c1ccccc1,3%,5,17µM*,-6%,14µM*
O=C(CS(=O)(=O)c1ccc(Cl)cc1)Nc1nc2ccc(Br)cc2s1,-9%,nt,nt,-6%,4%
CC(=O)N1CCC(N(Cc2ccco2)C(=O)Nc2ccc(Br)cc2F)CC1,1%,nt,nt,-1%,2%
Cc1nc(C)c(C(=O)N(c2ccccc2F)C(C(=O)NCC2CCCO2)c2ccccc2)s1 (stereo not drawn),-7%,-2,27µM*,-3%,?
Clc1ccc(N=c2ssnc2Cl)nc1,-2%,34,0.95µM*,1%,5.6µM*
COc1ccc(CCNC(=O)c2nc3ncccn3n2)cc1OC,0%,-1,24µM*,0%,-3%
COc1ccc(-c2ccc(C)cc2)cc1C1C2C=CCC(C)C2C(=O)N1Cc1ccccc1 (stereo not drawn),nt,nt,nt,-2%,-7%
CCOC(=O)c1c(/N=C/N(C)C)sc(/C=N/Nc2ccccc2)c1-c1ccc(Cl)cc1,-4%,-3,30µM*,-20%,?
CCN(CC)S(=O)(=O)c1ccc(C(=O)NCCSc2c(-c3ccc(OC)cc3)[nH]c3ccccc23)cc1,1%,nt,nt,1%,6%
NC(=O)CSc1nnc2ccc(-c3ccc(F)cc3)nn12,3%,3,15µM*,3%,-21%
CC(OC(=O)c1ccccc1OCCOc1ccccc1)C(=O)Nc1ccc(Br)cc1 (stereo not drawn),nt,nt,nt,-3%,nt

# Screens (PubChem)
